# Assay results from PubChem BioAssay AID1527 (The Scripps Research Institute Molecular Screening Center, 2009).
# Among all 290,000 compounds or so, about 2,600 (0.9%) were called active. The list comes from a sample in which actives are over-represented; it also holds similar structures and randomly drawn compounds. A number with no mark means an inactive call.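 Rule for the calls: active = inhibition above the mean of all tested compounds plus 3 SD, cutoff set per screening run (cut at about 7.5% in these data); inactive = the rest.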
# Tested on: VIM-2 metallo-beta-lactamase (Pseudomonas aeruginosa)
# Assay: VIM-2 metallo-beta-lactamase inhibitors, primary screen, biochemical, epi-absorbance readout, Pseudomonas aeruginosa enzyme (AID 1527);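 note: red hydrolysis product quenches plate fluorescence so inhibitors raise well fluorescence; 0% = enzyme with DMSO and 100% = DMSO without enzyme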
# Conditions: purified VIM-2, nitrocefin hydrolysis, epi-absorbance fluorescence; at 5.6 µM; active compounds read high
row,SMILES,inhibition
1,Cc1ccccc1-n1cc(CNC(=O)C2CCC(=O)N(C3CC3)C2)cn1 (stereo not given),-2.92%
2,C/C(=N\Nc1ncc(Cl)cc1Cl)c1cccs1,-1.51%
3,Cc1nc(N)nc(SCc2ccc([N+](=O)[O-])cc2)c1N,-0.52%
4,CCCC1=Nc2cc(C(=O)NCCN3CCCC3)ccc2Sc2ccccc21,-3.66%
5,COC(=O)N/N=C/c1ccc(-c2ccc(Cl)c(Cl)c2)o1,-1.8%
6,Cc1cc(OCCCCOc2ccc(C#N)cc2)ccc1[N+](=O)[O-],-2.44%
7,CCN(CCn1cccn1)Cc1nc(-c2ccc(C(=O)OC)cc2)no1,0.55%
8,NS(=O)(=O)c1ccc(NC(=O)COC(=O)c2cc3ccccc3oc2=O)cc1,0.95%
9,O=C(COC(=O)c1c2c(nc3ccccc13)/C(=C\c1cccs1)CCC2)Nc1ccccc1Cl,-4.79%
10,Cc1cnc(C(=O)OCc2c(C)cc(C(C)(C)C)cc2C)cn1,0.21%
11,Cc1cc(=O)oc2c3c(cc(OCC(=O)N[C@H](C(=O)O)c4ccccc4)c12)OC(C)(C)CC3,1.96%
12,CCC1(C)Cc2c(sc3nc(SC)nc(N)c23)CO1 (stereo not given),-3.26%
13,Cn1cnnc1SCc1nnc(-c2ccccc2Br)o1,-0.36%
14,Cc1cc(NC(=O)c2ccc(F)cc2)ccc1NC(=O)c1ccco1,-3.06%
15,O=C(c1ccco1)N1CCN(C(=O)c2cc(-c3ccccc3F)no2)CC1,-2.41%
16,CCCNC(=O)CCc1c(C)nc2c(c(C)nn2-c2ccccc2)c1C,-3.85%
17,Brc1ccccc1C1N=C(c2ccccc2)NO1 (stereo not given),-2.78%
18,CCc1cc(C(=O)c2ccc(OC)cc2)c(NC(=O)CN2CCN(C)CC2)s1,7.76% (active)
19,COc1ccc(S(=O)(=O)NC(C)C(=O)NCc2ccncc2)cc1Cl (stereo not given),-2.14%
20,Cc1nn2c3cc(N4CCOCC4)ccc3nc2c2ccccc12,10.9% (active)
21,CCCc1[nH]nc2c1C(C1CC=CCC1)C(C#N)=C(N)O2 (stereo not given),1.47%
22,COc1ccccc1OCCCC(=O)Nc1ccc2c(c1)OCCO2,-2.36%
23,Cc1ccc(Cl)cc1-c1ccc(/C=N/n2cnnc2)o1,27.4% (active)
24,NS(=O)(=O)c1ccc(NC(=O)COC(=O)c2c3c(nc4ccccc24)/C(=C\c2ccc4c(c2)OCO4)CCC3)cc1,23.9% (active)
25,CCc1cc(=O)oc2cc(C)cc(OC(C)C(=O)O)c12 (stereo not given),-2.35%
